# CtBP-E1A blk: CtBP/E1A binding inhibition; AlphaScreen GST-E1A/His-CtBP binding, 1536-well; active compounds read low; 340,000 tested, 0.49% active; activity change, % (no concentration beside the values); AID 651724
#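 Protein mix (5X: 125 nM each GST-E1A, His-CtBP) was incubated with pinned compound 2 h at 37 deg C in dark, in 50 mM Tris pH 8.0 buffer with 300 mM NaCl. Glutathione donor and nickel acceptor beads followed; AlphaScreen signal read after 1 h.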
# Six1-Eya2 blk: inhibitors of human Six1/Eya2 interaction; Q15475+O00167; 360,000 tested, 0.56% active; AID 651725; AlphaScreen GST-Six1/His-Eya2 binding, biochemical; active compounds read low; activity change, % (concentration not given with the values)
# Target sequence (O00167 whole entry, looked up): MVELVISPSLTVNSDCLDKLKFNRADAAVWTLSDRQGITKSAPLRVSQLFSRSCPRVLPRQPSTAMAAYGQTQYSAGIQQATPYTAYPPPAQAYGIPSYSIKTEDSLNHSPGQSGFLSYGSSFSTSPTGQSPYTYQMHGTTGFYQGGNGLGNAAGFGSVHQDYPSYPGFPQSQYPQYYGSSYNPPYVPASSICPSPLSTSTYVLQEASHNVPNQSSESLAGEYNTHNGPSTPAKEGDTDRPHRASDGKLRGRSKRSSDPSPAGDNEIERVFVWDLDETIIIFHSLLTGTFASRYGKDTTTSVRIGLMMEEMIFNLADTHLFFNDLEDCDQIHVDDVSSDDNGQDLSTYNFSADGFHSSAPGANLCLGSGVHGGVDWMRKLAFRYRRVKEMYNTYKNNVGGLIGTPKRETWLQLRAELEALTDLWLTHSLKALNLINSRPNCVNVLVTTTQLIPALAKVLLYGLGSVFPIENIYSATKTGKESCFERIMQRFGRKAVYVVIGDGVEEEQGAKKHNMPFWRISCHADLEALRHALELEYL
# Target sequence (Q15475 whole entry, looked up): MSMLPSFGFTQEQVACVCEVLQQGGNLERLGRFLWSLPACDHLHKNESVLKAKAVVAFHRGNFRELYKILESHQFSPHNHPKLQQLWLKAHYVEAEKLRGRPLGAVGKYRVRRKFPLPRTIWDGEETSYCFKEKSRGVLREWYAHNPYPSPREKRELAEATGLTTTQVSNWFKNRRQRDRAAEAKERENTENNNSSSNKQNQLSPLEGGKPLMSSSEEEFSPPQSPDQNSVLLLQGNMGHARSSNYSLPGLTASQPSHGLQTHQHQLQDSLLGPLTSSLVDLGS
#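 Compounds are tested against tagged Six1 and Eya2 proteins bridged by glutathione donor and nickel acceptor beads; after a one-hour incubation at 37 °C without light, AlphaScreen emission is recorded.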
# pAkt inh: inhibitors of Akt phosphorylation; Neuro2A IGF-stimulated pAkt S473 HTRF, 20 min; active compounds read low; activity change, % for hits at 50 µM; 360,000 tested, 0.32% active; AID 651550; in the data active = activity change below about -80%; inconclusive = mostly about -51% to -80%
#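 Neuro2A cells in DMEM with 0.5% FBS, overnight at 37 deg C, given compound at single 50 µM final, then IGF (6 nM final) for 20 min at 37 deg C. Lysed; phospho-Akt Ser473 by HTRF after 24 h, 665/615 ratio.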
# CCT chaperon mod: modulators of cytosolic chaperonin (CCT/TRiC) activity; purified chaperonin ATPase assay, HTRF ADP detection, 30 min; activity change, % (no concentration beside the values), hits read low; 360,000 tested, 0.3% active; AID 651819; in the data active = activity change below about -30%
#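 Nucleotide hydrolysis assay: TRiC at 20–40 nM final (set by batch activity) with 10 uM ATP, 30 min at 37 °C, in presence of 76 uM compound. Detection by competitive ADP HTRF, 30 min ambient.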
# * hit, by the source's call; i = inactive; ? = inconclusive; nt = not tested or not shown. Compounds with a hit are over-represented: about 1.3% of the library has one in this group of screens. Rule as the data show it, unless noted: active = activity change below about -65%; inconclusive = mostly about -30% to -63%; inactive = weaker than that. % is scaled to controls: 0 for no effect and ±100 for the full control effect.
SMILES,CtBP-E1A blk,Six1-Eya2 blk,pAkt inh,CCT chaperon mod
Cc1ccc(Cl)cc1NC(=O)Cn1c(C)csc1=O,nt,3,i,-1
COC(=O)c1ccccc1Nc1ccccc1,44,39,i,-32*
O=Nc1c(O)ccc2cc(S(=O)(=O)O)ccc12,-3,-3,i,-10
CCn1c(=O)c(CCC(=O)NCC2CCCO2)c(C)c2c(C)nn(-c3ccccc3)c21 (stereo not given),-18,-8,i,-3
O=C(Cn1nnc(-c2ccccc2)n1)N/N=C/c1cc([N+](=O)[O-])ccc1O,10,?,i,-1
COc1ccc(CCNC(=O)C/C(C)=N/NC(=O)C2CCCCC2)cc1OC,4,9,i,-60*
C#CCOC(=O)Nc1cccn(Cc2c(Cl)cccc2Cl)c1=O,-6,2,-120%*,-4
O=C(CSc1nncn1-c1ccccc1)Nc1ccc(F)cc1F,0,11,i,0
CC1=C(C(=O)Nc2ccccc2)C(c2cccs2)n2nnnc2N1 (stereo not given),0,-3,-96%*,-1
Cc1ccnc2c1ccc1c(C)ccnc12,-92*,-92*,i,0
Nc1nonc1C(=O)N/N=C/c1cc2c(cc1Br)OCO2,2,1,i,-31*
Cc1cc(N2CCN(C(c3ccnc4ccccc34)c3nnnn3-c3c(C)cccc3C)CC2)c2ccccc2n1 (stereo not given),-11,-17,i,0
CCN(CC)S(=O)(=O)c1ccc(-c2nnc(SCC(=O)Nc3nnc(C)s3)n2CC)cc1,-10,-3,-112%*,2
Fc1ccc(C(Nc2ccccn2)c2c[nH]c3ccccc23)cc1 (stereo not given),nt,3,i,-1
Cc1cc(-c2nc3ccccc3s2)ccc1N,3,9,i,0
COc1cc(O)oc1C=Nc1ccc(Cl)cc1,10,5,-119%*,-1
O=C(/C=C\c1ccccc1)NCC(=O)N/N=C/c1ccc(O)cc1O,-97*,-75*,i,-1
O=S(=O)(Nc1ccc(S(=O)(=O)N2CCOCC2)cc1)c1ccc(Br)cc1,18,4,i,1
CCN1CCN(C(=O)CCc2nnc(CCc3c[nH]c4ccccc34)o2)[C@@H](C)C1=O,0,3,i,-2
O=[N+]([O-])c1ccccc1C=NN1CCCCCC1,?,-70*,i,2
CC(=O)Nc1ccc(NC(=O)Nc2ccc(C)cc2C)cc1,1,1,i,0
CCCCC(=O)NC(c1cccc([N+](=O)[O-])c1)c1ccc2cccnc2c1O (stereo not given),nt,?,i,-2
CCOC(=O)C1CCN(Cc2ccc(O)c3ncccc23)CC1,-98*,-92*,i,-1
COc1ccc(CCNC(=O)CSc2nc3c(sc(=S)n3-c3ccccc3)c(=O)[nH]2)cc1OC,0,-10,i,-1
O=C(Nc1nc(-c2ccccn2)cs1)c1ccco1,-93*,-79*,i,1
SMILES,CtBP-E1A blk,Six1-Eya2 blk,pAkt inh,CCT chaperon mod
O=C(NNc1c2ccccc2nc2ccccc12)c1ccccc1O,-73*,?,i,0
Cc1cc(C)c(S(=O)(=O)N2CCCCC2CCNC(=O)C(=O)NCc2cccnc2)c(C)c1 (stereo not given),16,-1,i,-3
Cc1ccc(O)c(CNc2cccc3cccnc23)c1,?,-22,i,-4
Cc1onc(-c2ccccc2)c1C(=O)NC(=S)NNC(=O)c1ccc(O)cc1O,-14,-93*,i,-3
CCCCC1CCC(C(=O)N(CC(C)C)c2c(N)n(Cc3ccccc3)c(=O)[nH]c2=O)CC1 (stereo not given),5,8,i,-1
CC1(C)SC(C)(C)N(C=O)C1C(=O)O (stereo not given),-1,-1,i,-1
O=C(CCc1ccccc1)Nc1ccc(Cl)cn1,6,6,i,-53*
O=C(CNC(=O)c1ccccc1F)N/N=C/c1cc(Br)ccc1OC(=O)/C=C/c1ccco1,-92*,-90*,i,0
Cc1cc(C#N)c2ccccc2n1,7,29,-109%*,-1
NC(=S)N/N=C\c1ccccc1OCc1ccccc1,-12,-1,i,1
